# Data from PubChem BioAssay (NCATS).
# Results filed as inconclusive are left out. A number with no mark means an inactive call. Activity calls are given as the source filed them. The call rests on the fitted dose curve; in most records, active means well fitted cell-killing curve with a large enough effect; inconclusive means small, poorly fitted or top-dose-only effect, or effect the other way; inactive means flat fitted curve, though single readings scatter. *1 amine or outer side, *2 acyl side, *3 side chain or, on linkers, in order; H or OH if unused. Where a SMILES comes first, the peptide text is derived from it. [ ]: non-standard residue; d: D form. ξ: configuration not given here. X5 = CC(CC(O[*:1])C(=O)[*:2])C(=O)O; ξLac(3-iPr) = CC(C)CC(O)C(=O)O; NMeV = CN[CH](C(=O)O)C(C)C; NMeA = CN[CH](C)C(=O)O; βAla = NCCC(=O)O
# Tested on: HeLa
# Assay: Primary qHTS to identify gynecologic anti-cancer compounds using libraries of approved drugs and bioactive compounds (AID 1345084); further: nearly all actives have a fitted effect of over 55% in size
# Settings: Gynecologic cancer cell panel viability, ATPlite luminescence, 48 h; series mostly up to 57.5 µM; activity change, negative = cytotoxicity: at the top concentration
# From the text: National Center for Advancing Translational Sciences [NCATS] Assay Overview: Chemotherapeutic drug responses vary from cancer to cancer and from patient to patient. These variations could be caused by a number of factors including patient genomic background, tumor mutations, tumor heterogeneity, and aspects of drug treatment. Chemotherapeutic drug resistance is also a common issue and can lead to ineffective treatment and patient death. Here we have profiled the cell killing effects of thousands of compounds to characterize the responses in three gynecological cancers, identify cancer-selective compounds, and understand the diversity of responses to these compounds from pan-cancer suppressors to single cell line selective compounds. In this assay, we screened a 7,914 compound drug library that included approved drug and bioactive compounds in six ovarian, three cervical, and […] placental cancer cell lines using the ATPlite assay for cell viability. […] The cervical cancer cell lines included HeLa, Ca Ski, and C-33 A. The placental cancer cell lines included JEG-3. HEK 293T cells were used as the control cell line to determine the selectivity index. ATPlite is a luminescence based assay reliant on the conversion of a luciferase substrate to light in the presence of ATP. As a cytotoxic compound will suppress growth and decrease the number of cells, the concentration of ATP will decrease, and less light signal will be detected in the well.
# Assay Protocol Summary: 1,000 cells in 4 uL of media were dispensed into white, solid bottom 1536-well plates using a Multidrop Combi (Thermo Scientific). The Assay plates were incubated for 16 hours at 37 C with 5% CO2 in assay plates, followed by the addition of 23 nL of DMSO or drug dissolved in DMSO. Each compound was assayed in five concentrations (0.092, 0.46, 2.3, 11.5, and 57.5 uM), using the automated Wako 1536 Pin Tool workstation and incubated at 37 C with 5% CO2 48 hours. 4 uL of ATPlite, the ATP monitoring reagent, was then added to the each well of the assay plates using the Multidrop Combi reagent dispenser followed by incubation for 15 minutes at room temperature. The resulting luminescence was measured using the ViewLux plate reader.
# On the % scale 0 is the no-effect control and ±100 the full control effect; potency means the concentration at half of the fitted maximal effect.
Compound,"activity change, negative = cytotoxicity",Potency
CC/C=C/C=C/C1(C)OC(OC)=C(C(=O)C2C(C)C(=O)c3cc(OC)c(O)c(O)c3C2(C)O)C1=O (stereo not given),1.67% [at 25.3 µM],–
CN1CCc2cc3c(cc2[C@H]1[C@@H]1OC(=O)c2c1ccc1c2OCO1)OCO3,1.03%,–
C[C@]12CC[C@H](O)C[C@@]1(O)CC[C@@H]1[C@@H]2CC[C@]2(C)[C@@H](c3ccc(=O)oc3)CC[C@]12O,-1.17%,–
COc1ccc(CCNCc2ccc(OC)c3ccccc23)cc1,-0.646%,–
CC[C@H]1C2CC3[C@@H]4N(C)c5ccccc5[C@]45C[C@@H]([C@H]2[C@H]5O)N3[C@H]1O,-3.69% [at 38.5 µM],–
C[C@H]1CC[C@@H]2[C@@H](C)[C@H]3[C@H](C[C@H]4[C@@H]5CC=C6CC(O[C@@H]7O[C@H](CO)[C@@H](O)[C@H](O[C@@H]8O[C@H](CO)[C@@H](O)[C@H](O)[C@H]8O)[C@@H]7O[C@@H]7O[C@@H](C)[C@H](O)[C@@H](O)[C@H]7O)CC[C@]6(C)[C@H]5CC[C@]34C)N2C1 (stereo not given in full),8.23% [at 11.6 µM],–
Fc1cc(F)c2c(c1)[C@H]1C=CC[C@H]1C(c1cccnc1)N2 (stereo not given in full),–,14.1 µM (active)
Cc1ccccc1CN1CCC(N2CCC(n3c(=O)[nH]c4ccccc43)CC2)CC1,-22.5%,–
COc1cc(O)c2c(c1)CCC[C@@H](O)[C@H](O)C(=O)/C=C\C[C@H](C)OC2=O,-2.6% [at 38.5 µM],–
O=C1Nc2ccc3ncsc3c2/C1=C/c1cnc[nH]1,–,22.4 µM (active)
CCC(C)C1NC(=O)C2CCCN2C(=O)C(CC(C)C(=O)O)OC(=O)CCNC(=O)C(C)N(C)C(=O)C(C(C)C)N(C)C1=O (stereo not given) (cyclo([X5]PI[NMeV][NMeA][βAla]); configuration not given here),-6.48% [at 25.3 µM],–
CCC(C)C1NC(=O)C2CCCN2C(=O)C(CC(C)C)OC(=O)CCNC(=O)C(C)N(C)C(=O)C(C(C)C)N(C)C1=O (stereo not given) (cyclo([ξLac(3-iPr)]PI[NMeV][NMeA][βAla]); configuration not given here),-15.4% [at 25.3 µM],–
C/C=C(\C)C(=O)O[C@@H]1[C@@H](C)[C@]2(O)C3C=C(C)C(=O)[C@@]3(O)CC(CO)=C[C@H]2C2C(C)(C)[C@@]21OC(=O)C(C)CC (stereo not given in full),-1.04% [at 25.3 µM],–
CCCCCn1cc(C(=O)C2C(C)(C)C2(C)C)c2ccccc21,5.67%,–
CC(=O)OC[C@]12C[C@H](O)C(C)=C[C@H]1O[C@@H]1[C@H](O)[C@@H](O)[C@@]2(C)[C@]12CO2,–,7.94 µM (active)
C[C@H]1CN(CC[C@H](O)C2CCCCC2)CC[C@@]1(C)c1cccc(O)c1,9.04%,–
CN[C@@H]1C[C@H]2O[C@@](C)([C@@H]1OC)n1c3ccccc3c3c4c(c5c6ccccc6n2c5c31)C(=O)NC4,–,0.282 µM (active)
CO/C1=C\C(C)=C\[C@@H](C)[C@@H](O)[C@@H](C)C/C(C)=C/C=C/[C@H](OC)[C@@H]([C@@H](C)[C@@H](O)[C@H](C)[C@@]2(O)C[C@@H](O)[C@H](C)[C@@H](C(C)C)O2)OC1=O,–,0.126 µM (active)
CO[C@H]1C[C@H](O[C@H]2CC[C@@]3(C)C(=CCC4C3CC[C@]3(C)[C@@H](C5=CC(=O)OC5)CC[C@]43O)C2)O[C@@H](C)[C@@H]1O[C@@H]1O[C@H](CO[C@@H]2O[C@H](CO)[C@@H](O)[C@H](O)[C@H]2O)[C@@H](O)[C@H](O)[C@H]1O (stereo not given in full),1.26% [at 11.6 µM],–
CC12Cc3cn[nH]c3C=C1CCC1C2CCC2(C)C1CCC2(C)O (stereo not given),-8.13%,–

Compound,"activity change, negative = cytotoxicity",Potency
C[N@@+]1(CC2CC2)CC[C@]23c4c5ccc(O)c4O[C@H]2C(=O)CC[C@@]3(O)[C@H]1C5,5.13%,–
COC(=O)C12C(=O)C(C)(O)C(=O)C1(C)C(C)=CC1C3(C=O)CCC(OC(C)=O)C(C)(C)C3CCC12C (stereo not given),-22.6% [at 25.3 µM],–
CC(=O)OC[C@]12C[C@H](OC(=O)CC(C)C)C(C)=C[C@H]1O[C@@H]1[C@H](O)C[C@@]2(C)[C@]12CO2,–,3.98 µM (active)
CC1=C[C@H]2O[C@@H]3C[C@H]4OC(=O)/C=C/C=C/C(=O)OCC/C(C)=C/C(=O)OC[C@@]2(CC1)[C@]4(C)[C@]31CO1,–,0.0891 µM (active)
CC(=O)O[C@@H]1[C@H]2CC[C@H]3[C@@](C)(O)[C@@H]4C[C@H](O)C(C)(C)[C@@]4(O)[C@H](O)C[C@@]13C[C@@]2(C)O,-11.7% [at 25.3 µM],–
C=C1C(=O)O[C@@H]2[C@H]3C(=C)[C@@H](O)C[C@H]3C(=C)C[C@@H](O)[C@@H]12,-1.83%,–
C=CCN1CCC2(C)c3cc(O)ccc3C[C@H]1[C@H]2C,2.3%,–
C=C(C)[C@@H]1[C@H]2OC(=O)[C@H]1[C@]1(O)C[C@H]3O[C@]34C(=O)O[C@H]2[C@]14C,9.32%,–
CN(Cc1cccc(-c2ccncc2)c1)C(=O)Oc1ccc(-c2ccc(C(N)=O)cc2)cc1,3.41%,–
COC1CC(O[C@H]2CC[C@]3(C)C4CC[C@]5(C)[C@@H](C6=CC(=O)OC6)[C@@H](OC(C)=O)C[C@]5(O)C4CC[C@@H]3C2)OC(C)C1O (stereo not given in full),–,0.891 µM (active)
COc1ccc2[nH]c(-c3ccccc3)c(CCN(C)C)c2c1,-0.216%,–
CN1CN(c2ccccc2)C2(CCN(CCCC(=O)c3ccc(F)cc3)CC2)C1=O,-1.2%,–
c1ccc([C@@H]2C[C@H]2NC2CCNCC2)cc1,0.395%,–
CCC1C2CC3C4N(C)c5ccccc5C45CC(C2C5O)N3C1O (stereo not given),5.17% [at 38.5 µM],–
CC1=CC2OC3[C@H](O)C[C@@](C)([C@]34CO4)[C@@]2(CO)[C@H](O)C1=O (stereo not given in full),–,25.1 µM (active)
CC1=CC2/C=C(\C)CCC(O)C(O)C(O)CC(=O)C23C(=O)NC(CC(C)C)C3C1C (stereo not given),0% [at 25.3 µM],–
C/C=C(\C)C(O)C(C)/C=C(C)/C=C/C/C(C)=C/Cc1nc(OC)c(OC)c(O[C@@H]2O[C@@H](C)[C@H](O)[C@@H](O)[C@H]2O)c1C (stereo not given in full),-9.5% [at 25.3 µM],–
C[C@H]1O[C@@H](n2cnc3c(N)ncnc32)C[C@@H]1O,1.86%,–
CC(O)(c1ccccc1)C(Cc1ccc(Cl)cc1)n1cncn1 (stereo not given),2.54%,–
CC(=O)OC[C@]12C[C@H](O)C(C)=C[C@H]1O[C@@H]1[C@H](O)[C@@H](OC(C)=O)[C@@]2(C)[C@]12CO2,–,0.178 µM (active)
